{"source": "ChEMBL document CHEMBL4888484", "about": "“Replenishing the malaria drug discovery pipeline: Screening and hit evaluation of the MMV Hit Generation Library 1 (HGL1) against asexual blood stage Plasmodium falciparum ,using a nano luciferase reporter read-out” (2022)", "note": "Screen size: about 4,800 compounds; about 420 (8.8%) showed an effect of 50% or more. The sample as a whole holds a higher share of strong results than the screen did.", "data": [{"tested_on": "Plasmodium falciparum", "experiment": "Confirmatory screen in NF54 nanoGlo assay, in single point, at 2uM, 72h", "type": "functional, Erythrocyte", "settings": "timepoint 72 hour", "units": {"% Inhibition": "%"}, "values": [{"smiles": "COc1cc(-c2nc3ccccc3s2)ccc1OCc1cccc2ccccc12", "% Inhibition": -7}, {"smiles": "N#Cc1cc(S(=O)(=O)NCCN(C2CC2)S(=O)(=O)c2ccc(Cl)c(C#N)c2)ccc1Cl", "% Inhibition": 75}, {"smiles": "Cc1nc2cc(NC(=O)c3cccs3)ccc2o1", "% Inhibition": -8}, {"smiles": "CNc1nc(C)cc(C(=O)Nc2ccc(Cl)cc2NC(C)=O)n1", "% Inhibition": 2}, {"smiles": "Cc1cc(C)n(C(=O)CNC(=O)c2ccccn2)n1", "% Inhibition": 2}, {"smiles": "COc1ccc(Cl)cc1NC(=O)Cc1c(C)nc2nc(-c3ccccc3C)nn2c1C", "% Inhibition": -2}, {"smiles": "Cc1cc(CS(=O)(=O)NCCOc2ccc(Cl)cc2)on1", "% Inhibition": 2}, {"smiles": "COc1cc(CNC2CCCCC2)cc(Br)c1OCc1ccccc1Cl", "% Inhibition": 5}, {"smiles": "O=C(NCc1ccccc1F)C1CCN(c2cncnc2N2CCCC2)CC1", "% Inhibition": 33}, {"smiles": "CCOc1cccc(-c2ccc3nc(-c4cccc(OC)c4)c(CCC(=O)NCCc4ccc(OC)c(OC)c4)n3c2)c1", "% Inhibition": 23}, {"smiles": "CN(C)c1nc(N)cc(-c2cccc3cccnc23)n1", "% Inhibition": 44}, {"smiles": "CC(=O)Nc1ccc(-c2cn3c4ccccc4ccc3[n+]2C)cc1", "% Inhibition": 76}, {"smiles": "C#Cc1cc(C(F)(F)F)cc(C#N)c1N", "% Inhibition": 5}, {"smiles": "CCc1ccc(NC(=O)[C@@H]2CCn3c(C(=O)c4ccccc4)ccc32)cc1", "% Inhibition": 1}, {"smiles": "N#Cc1ccc(N[C@H]2CCCN(Cc3ccc(F)cc3F)C2=O)cn1", "% Inhibition": -10}, {"smiles": "COCCN(c1ccncc1)S(C)(=O)=O", "% Inhibition": 6}, {"smiles": "COc1ccc(CCNC(=O)c2c(C)noc2-c2ccncc2)cc1OC", "% Inhibition": 1}, {"smiles": "CS(=O)(=O)Nc1nc2c(s1)CN(C(=O)c1ccc3c(c1)CCC=C3)CC2", "% Inhibition": 0}, {"smiles": "COc1ccc(S(=O)(=O)N(CC(=O)N2CCN(Cc3ccc4c(c3)OCO4)CC2)C2CCCCC2)cc1OC", "% Inhibition": -3}, {"smiles": "N#Cc1nc(NC(=O)c2cc3c(s2)CCOC3)[nH]c1C#N", "% Inhibition": 3}, {"smiles": "O=C1CC(c2cccc(Br)c2)N(S(=O)Oc2ccccc2)c2ccccc21", "note": "(stereo unspecified)", "% Inhibition": 4}, {"smiles": "Cc1ccnc2nc(C(=O)N(C)c3ccc(Cl)cn3)nn12", "% Inhibition": 16}, {"smiles": "Cc1ccc(-c2c[n+](-c3ccc(OC(F)F)cc3)c3n2CCCCC3)cc1", "% Inhibition": 67}, {"smiles": "CN(Cc1cccnc1)c1ccc(S(=O)(=O)C(F)F)cc1", "% Inhibition": -5}, {"smiles": "Cc1occc1C(=O)NC1(c2ccccc2)CCOCC1", "% Inhibition": -5}, {"smiles": "CCOC(=O)CNc1ccc(F)c(Cl)c1", "% Inhibition": -6}, {"smiles": "C[C@H](C#N)CNc1ncc(Br)cn1", "% Inhibition": 1}, {"smiles": "CCN(CC)S(=O)(=O)c1ccc2c(c1)CCCN2C(=O)c1ccc2ccccc2c1", "% Inhibition": 1}, {"smiles": "O=C(C[C@H]1CCN(C(=O)Nc2ccccc2)C1)NC1CC1", "% Inhibition": -6}, {"smiles": "Cc1ccsc1-c1noc([C@@H]2COCCN2C)n1", "% Inhibition": -7}, {"smiles": "CC[n+]1c(C)n(C2CCCCC2)c2ccc(C(=O)OC)cc21", "% Inhibition": 0}, {"smiles": "NC(=O)C1CCN(C(=O)Nc2nc(C(F)(F)F)cs2)CC1", "% Inhibition": 5}, {"smiles": "COc1cccc(CCC(=O)N2CCN3CCC2C3)c1F", "note": "(stereo unspecified)", "% Inhibition": -15}, {"smiles": "COCc1cc(C(=O)N[C@H](c2ccccc2)C2CCOCC2)no1", "% Inhibition": 0}, {"smiles": "Cc1nccc(NC(=O)C2CCC(F)(F)CC2)c1Cl", "% Inhibition": -4}, {"smiles": "O=C(NC1CCN(Cc2ccccc2)CC1)c1cncc(O)c1", "% Inhibition": -10}, {"smiles": "O=C(NCc1ccco1)c1cc2c(Cl)ccc3c2n1CCO3", "% Inhibition": -1}, {"smiles": "CCN(C(C)=O)c1ccc(Cl)cc1F", "% Inhibition": -13}, {"smiles": "CNC(=O)COc1c(Cl)ccc(Cl)c1Br", "% Inhibition": 0}, {"smiles": "Cc1ccc(NC(=O)c2c(C)nc3sc(C(=O)NCc4ccccc4)c(N)c3c2-c2cccs2)c(C)c1", "% Inhibition": 2}, {"smiles": "COc1ccc(C)c2sc(N(CCCn3ccnc3)C(=O)Cc3ccc(F)cc3)nc12", "% Inhibition": 79}, {"smiles": "COc1cccc(CNC(C)(C)C)c1OCC(=O)NC(C)(C)C", "% Inhibition": -5}, {"smiles": "O=C1NCCCOc2cccc(c2)[C@H]2c3ccc(cc3CCN2C(=O)CCN2CCOCC2)Oc2ccc(O)c1c2", "% Inhibition": 59}, {"smiles": "CC1=CCN(C(=O)Nc2nccs2)CC1", "% Inhibition": 7}, {"smiles": "COc1ccc(S(=O)(=O)Nc2c(C)ccc3nsnc23)cc1OC", "% Inhibition": 4}, {"smiles": "CN(C)CCCNCc1ccccc1F", "% Inhibition": -2}, {"smiles": "CC(=O)c1cccc(NC(=O)Cc2c(C)nc3nc(C4CCCCC4)nn3c2C)c1", "% Inhibition": 5}, {"smiles": "CC(C)NC(=O)C(=O)Nc1nccs1", "% Inhibition": -14}, {"smiles": "Cc1ccc(O)c(CNc2ccc3c(c2)OCC3(C)C)n1", "% Inhibition": -7}, {"smiles": "Cc1cnc(CNC(=O)Nc2nnc3ccccn23)s1", "% Inhibition": -13}, {"smiles": "Cc1cc(=O)n(CC(=O)N2CCC(C)CC2)c(-c2ccc(F)cc2)n1", "% Inhibition": -4}, {"smiles": "COc1cccc(-c2cc(C(=O)Nc3cc(Cl)ccc3C)c3c(C)nn(C)c3n2)c1", "% Inhibition": -15}, {"smiles": "O=C(Nc1[nH]c(=O)ncc1F)c1coc(-c2ccccc2)n1", "% Inhibition": 80}, {"smiles": "Cc1noc(C)c1CS(=O)(=O)CCC(=O)NC1CCCCC1", "% Inhibition": -11}, {"smiles": "CC(C)N1CCN(C(=O)CN2N=C(c3nc(-c4ccccc4)no3)CCC2=O)CC1", "% Inhibition": 5}, {"smiles": "CCn1cc(Cl)c(C(=O)N2N=C3/C(=C/c4ccc(C)cc4)CCCC3C2c2ccc(C)cc2)n1", "note": "(stereo unspecified)", "% Inhibition": 7}, {"smiles": "Cc1ccc(Cn2ccnc2C(=O)Nc2ccccc2)cc1", "% Inhibition": -15}, {"smiles": "O=C(O)[C@H]1CC(=O)N(c2ccc3nc(-c4cccc(F)c4)oc3c2)C1", "% Inhibition": -6}, {"smiles": "Cc1cc2nc(C(=O)NC3CCN(Cc4ccccc4)CC3)c(=O)n(C)c2cc1C", "% Inhibition": -8}, {"smiles": "Cc1cc(S(=O)(=O)NC[C@H]2CCCCN2)sc1C", "% Inhibition": -9}, {"smiles": "CCO[C@@H](C)C(=O)Nc1n[nH]c(Cc2cccc(F)c2)n1", "% Inhibition": -1}, {"smiles": "Cc1nn(C)c(NC(=O)c2ccc(C(C)(C)C)cc2)c1C1=CCCCC1", "% Inhibition": 15}, {"smiles": "CCOC(=O)c1ncn(C2CCN(C(=O)c3cccc(Cn4ccnc4)c3)CC2)c1N", "% Inhibition": -3}, {"smiles": "Cc1nc2cc(F)ccc2cc1C(=O)N1CCN(S(=O)(=O)c2ccc(Br)cc2)CC1", "% Inhibition": 0}, {"smiles": "CCS(=O)(=O)N1CCN(c2c(C)n(-c3ccccc3)c(=O)n(C)c2=O)CC1", "% Inhibition": 2}, {"smiles": "COc1cc(NC(=O)N2CC(c3noc(-c4ccccc4)n3)C2)cc(OC)c1OC", "% Inhibition": 2}, {"smiles": "CCOc1ccc(Nc2c3ccccc3nc3ccccc23)cc1", "% Inhibition": 86}, {"smiles": "COc1cc(NC(=O)c2ccccc2Cl)cc(S(=O)(=O)c2ccc(Cl)cc2)c1", "% Inhibition": -15}, {"smiles": "COc1ccc(NC(=O)c2cc(C3CC3)nc3onc(C4CC4)c23)cc1Cl", "% Inhibition": -3}, {"smiles": "CN(C(=O)c1ccc(OCC(F)(F)F)nc1)C1(C#N)CCC1", "% Inhibition": 2}, {"smiles": "CC[C@H](O)CN1CCC(Nc2ncnc3cc(Cl)ccc23)CC1", "% Inhibition": 42}, {"smiles": "OC1CCC(Nc2cncc(-n3cccn3)n2)CC1", "note": "(stereo unspecified)", "% Inhibition": -2}, {"smiles": "CC(C)(C)c1ccnc(N[C@H]2CO[C@H]3[C@@H]2OC[C@@H]3NC(=O)NCc2ccccc2)n1", "% Inhibition": 18}, {"smiles": "O=C(c1ccccc1)c1ccc(O)c(CN2CCCN(c3ccc(C(F)(F)F)cn3)CC2)c1O", "% Inhibition": 79}, {"smiles": "Cn1c(N2CCN(Cc3ccc4c(c3)OCO4)CC2)cc(=O)n(C)c1=O", "% Inhibition": -12}, {"smiles": "COc1ccc([C@@H]2C=C(c3ccc(Cl)cc3)N=C3NC(NC(=O)c4ccccc4OC)=NN32)cc1", "% Inhibition": 97}, {"smiles": "Cc1c(C)n(CC(O)CNC(C)c2ccccc2)c2c(Cl)cccc12", "note": "(stereo unspecified)", "% Inhibition": 64}, {"smiles": "CCn1cnnc1C1CCN([C@@H](C)C(=O)Nc2ccccc2C)CC1", "% Inhibition": -7}, {"smiles": "NC(=O)c1ccc(C(F)(F)F)n(C[C@H](O)c2cc(Cl)ccc2Cl)c1=O", "% Inhibition": 63}, {"smiles": "Cc1ccc(C)c(C(=O)CN2Cc3ccccc3C2=N)c1", "% Inhibition": 0}, {"smiles": "COc1ccc(C2=CN(CC(=O)c3ccc(Cl)cc3)C3=CCCCCN23)cc1", "% Inhibition": 47}, {"smiles": "COc1ccc(-c2cc(C[C@H]3CNCC[C@H]3CC(=O)Nc3ccccc3)no2)cc1", "% Inhibition": -7}, {"smiles": "COCc1cc(F)ccc1NC(=O)NC1CCN(c2cc(C)nc(C)n2)CC1", "% Inhibition": -5}, {"smiles": "Clc1ccc(NC2(c3noc([C@@H]4CCCCO4)n3)CCC2)cc1", "% Inhibition": 5}, {"smiles": "O=C(NC1CC1)c1nc(C(=O)N2CCN(c3ccccn3)CC2)cs1", "% Inhibition": -1}, {"smiles": "COc1ccccc1OCc1nn2c([C@H]3CCCN(S(C)(=O)=O)C3)nnc2s1", "% Inhibition": -3}, {"smiles": "N#Cc1cnc(NC2CC3CCC2C3)cn1", "note": "(stereo unspecified)", "% Inhibition": -8}, {"smiles": "c1ccc(N2CCN(C3CCN(Cc4ccncc4)CC3)CC2)cc1", "% Inhibition": -6}, {"smiles": "CC1(C)Oc2ccc(S(=O)(=O)NC3CCCCC3)cc2NC1=O", "% Inhibition": -8}, {"smiles": "CN1CCC(NCC[C@@H](Cc2ccccc2Cl)c2ccc(Cl)cc2)CC1", "% Inhibition": 82}, {"smiles": "Cc1ccc(S(=O)(=O)Nc2c(S(=O)(=O)c3ccccc3)c3nc4ccccc4nc3n2CCc2ccccc2)cc1", "% Inhibition": 97}, {"smiles": "Fc1ccc(Nc2nc3c(s2)CCCC3)cc1", "% Inhibition": -17}, {"smiles": "CC[C@H](C)NS(=O)(=O)c1cccc(N)c1", "% Inhibition": -4}, {"smiles": "COc1ccc2[nH]c(-c3nnc(Cn4c(C)cc5ccccc54)s3)cc2c1", "% Inhibition": 2}, {"smiles": "O=C(Nc1ccc(F)c(Cl)c1)c1ccn(COc2ccccc2Cl)n1", "% Inhibition": -6}, {"smiles": "CC[C@H]1Cn2c(C(=O)NCc3ccc4c(c3)OCO4)cc3c(Cl)ccc(c32)O1", "% Inhibition": -11}, {"smiles": "NC1CC(NCCc2cccc3cccnc23)c2ccccc21", "note": "(stereo unspecified)", "% Inhibition": 43}, {"smiles": "CCOc1cccc(-c2ccc3nc(-c4cccc(OC)c4)c(CCC(=O)NCCN4CCCC4)n3c2)c1", "% Inhibition": 61}, {"smiles": "CC(C)CS(=O)(=O)Nc1ccccc1C(N)=O", "% Inhibition": -5}, {"smiles": "Cc1cccc(N2CCN(C(=O)c3ccc4c(c3)C(=O)N(c3cc(C)on3)C4=O)C[C@@H]2C)c1", "% Inhibition": -3}, {"smiles": "CCN1CCN(C(=O)c2ccccc2N2CCC(NC(=O)c3cccc(Br)c3)CC2)CC1", "% Inhibition": 44}]}]}
